From PubChem BioAssay
Lassa entry inh = Lassa virus entry inhibition; Lassa virus pseudotype entry inhibition, cell reporter; Potency, µM (series often up to 37.9 µM), for the others: at the top dose activity change, negative = inhibition, actives largely listed as inhibitors; 300,000 compounds, 1.2% hits; AID 540256; calls by dose curve; tested in HEK293 cells; note: nearly all actives have a fitted effect of over 50% in size
AmpC detergent = blocks E. coli AmpC beta-lactamase in detergent assay | 370,000 compounds, 0.041% hits | AmpC hydrolysis of nitrocefin, absorbance 480 nm, 0.01% Triton | AID 485294 | P00811 | Potency, µM (titrated, usually from 114 µM), for inactives: top-dose activity change, negative = inhibition, actives largely listed as inhibitors;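 note: 0% = no-compound wells and -100% = no-enzyme wells; nearly all actives have a fitted effect of over 25% in size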
Target sequence (P00811 whole entry, looked up): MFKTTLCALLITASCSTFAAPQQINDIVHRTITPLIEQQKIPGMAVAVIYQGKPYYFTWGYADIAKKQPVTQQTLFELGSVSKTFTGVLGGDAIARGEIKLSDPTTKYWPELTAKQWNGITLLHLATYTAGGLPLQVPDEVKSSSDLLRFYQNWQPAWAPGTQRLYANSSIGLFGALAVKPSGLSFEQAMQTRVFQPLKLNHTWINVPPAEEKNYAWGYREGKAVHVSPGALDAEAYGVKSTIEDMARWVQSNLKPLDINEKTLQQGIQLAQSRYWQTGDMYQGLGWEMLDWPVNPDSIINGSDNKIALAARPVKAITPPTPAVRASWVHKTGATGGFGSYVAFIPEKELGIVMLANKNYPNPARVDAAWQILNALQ
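AmpC (5.3 nM in the dispensed reagent) in 20 mM phosphate pH 7.0 with 0.01% (detergent screen) or 0.0001% Triton X-100 was preincubated with compounds for 15 min at room temperature. Nitrocefin was then added from an 800 uM solution, and hydrolysis was followed at 480 nm.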
AmpC inh no detg = AmpC beta-lactamase inhibition without detergent; P00811; AmpC nitrocefin hydrolysis, absorbance 480 nm, 0.0001% Triton; Potency, µM (titrated, usually from 57.1 µM), inactives show at the highest dose activity change, negative = inhibition, most hits filed as inhibitors; 330,000 compounds, 0.52% hits; AID 485341;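 note: plate controls were no compound for no effect and no enzyme for full effect; nearly all actives have a fitted effect of over 20% in size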
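20 mM phosphate pH 7.0 + 0.01% (detergent screen) or 0.0001% Triton X-100; 5.3 nM AmpC reagent; cpd preinc 15 min RT; nitrocefin (800 uM stock) to start; A480 q20 s × 4 min; Activity was normalised to no-enzyme and no-compound control wells.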
AMA1 RON2 block = AMA1-RON2 (P. falciparum) interaction inhibition. AlphaScreen AMA1-biotinylated RON2 peptide binding. Potency, µM (doses to about 58.2 µM), without a hit: top-dose activity change, negative = inhibition, usual class: inhibitors. 360,000 compounds, 0.2% hits. AID 720542;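 note: 0% = vehicle wells and -100% = peptide control; nearly all actives have a fitted effect of over 45% in size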
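AMA1 (3D7) with his tag at 25 nM final met compounds first, then biotinylated RON2 peptide at 25 nM; detection used donor plus acceptor beads, 10 µg/mL apiece, read by AlphaScreen after 30 min at room temperature.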
MARV entry inh = inhibitors of Marburg virus binding or cell entry; Marburg virus pseudotyped entry inhibition, cell reporter; Potency, µM (highest dose often 37.8 µM), for the others: at the highest dose activity change, negative = inhibition, most hits filed as inhibitors; 300,000 compounds, 1.8% hits; calls by dose curve; tested in HEK293 cells
Starred values were filed as active, the others as inactive; ? = inconclusive; . = no result given; [ ] = dose if it differs, or a comment. An excerpt weighted towards active compounds, which were near 2.3% of everything screened. Unless noted, calls come from the whole dose curve; as a rule, active = well fitted curve in the direction sought with a large enough effect; inconclusive = small, poorly fitted or top-dose-only effect, or another doubt; inactive = no such curve, though single readings can be large; an effect the other way counts as inactive or inconclusive. Unless noted, % is set by controls: 0 for no effect and ±100 for the full control effect; potency is the fitted concentration of half-maximal effect.

SMILES	Lassa entry inh	AmpC detergent	AmpC inh no detg	AMA1 RON2 block	MARV entry inh
Cc1cc(C)c(NC(=O)c2sc3nc(C)cc(C)c3c2NC(=O)c2ccccc2)c(C)c1	0%[46.1 µM]	-1%	.	.	-27%[46.1 µM]
CCOc1ccc(-c2nc(-c3cccnc3)no2)cc1	10µM*	?	-12%	-8%	5.6µM*
CCOC(=O)C1=C(CN2CCCCC2)NC(=O)NC1c1cc(C)ccc1C (configuration not stated)	-25%[46.1 µM]	?	-14%	-1%	9.2µM*
COc1ccc(C(=O)Oc2c(CN3CCOCC3)cc(Cl)c3cccnc23)cc1	-22%	0%	46%	-18%	?
OC(CN1CCC(Cc2ccc(F)cc2)CC1)c1ccc(Cl)cc1 (configuration not stated)	?	.	.	.	7.1µM*
COc1ccccc1CNC(=O)c1cc(S(=O)(=O)N2CCCCCC2)cn1C	4%[46.1 µM]	18%	.	.	.
Cc1ccc2nc(N=C(N)N)nc(C)c2c1	-13%	-2%	10µM*	18%	?
COc1ccc(O)c(C(=O)CC(=O)c2ccc(F)cc2)c1	10µM*	-2%	-18%	35%	13µM*
Cc1ccc(NC(=O)c2c(C)oc3ccc(O)c(CN4CCCCCC4)c23)c(C)c1	?	19%	.	.	3.5µM*
CCOC(=O)CCCc1sc(N)nc1-c1[nH]c(=O)[nH]c1C	-5%	-12%	-5%	1.5µM*	0%
COc1ccc2cc(/C=C3\SC(=S)NC3=O)c(N3CCOCC3)nc2c1	?	0%	-12%	23%	11µM*
CCc1ccc(NC(=O)Cn2ccn(-c3ccc(C)c(C)c3)c(=O)c2=O)cc1	6%[46.1 µM]	18%	.	.	.
COC(=O)CC=C[C@@H](C)[C@@H](C=NOC[C@@H](C)[C@H](OCc1ccccc1)C(C)C)NS(=O)(=O)c1ccc(C)cc1	-4%[14.3 µM]	.	.	.	-14%[14.2 µM]
O=[N+]([O-])c1ccccc1-c1ccc(C(=S)N2CCCCC2)o1	-12%	7%	-35%	25µM*	?
O=[N+]([O-])c1cc(S(=O)(=O)C(F)(F)F)ccc1Sc1nc2ccccc2s1	?	-2%	-36%	?	?
O=C(Nc1ccccc1C(=O)OCc1cc(=O)n2c3c(sc2n1)CCCC3)c1cccc(Cl)c1	-16%[46.1 µM]	-2%	.	.	.
O=C(CSc1cnc2ccccc2n1)c1ccc(F)cc1	5.8µM*	-10%	-21%	55%	?
CC(=O)Nc1cccc(NC(=O)Cc2csc(COc3cccc(C)c3)n2)c1	5%[46.1 µM]	10%	.	.	-13%[46.1 µM]
CN(c1cccc(NC(=O)CN(c2ccc(C34CC5CC(CC(C5)C3)C4)cc2)S(C)(=O)=O)c1)S(C)(=O)=O	7.3µM*	1%	26%	-12%	18µM*
Cc1ccccc1C(=O)NC1(C(F)(F)F)N=C(c2ccccc2)N(C2CCCCC2)C1=O (configuration not stated)	1%[46.1 µM]	-1%	.	.	?
COc1ccc(C(=O)N/N=C(\C)c2ccccn2)cc1OC	5.6µM*	?	-10%	-15%	6.3µM*
CCC1=NN2C(=N)/C(=C\c3cccn3-c3c(C)cccc3C)C(=O)N=C2S1	.	?	-37%	55%	.
Cc1cc(=O)[nH]c(N/N=C/c2c(C)nn(-c3ccccc3)c2C)n1	13%[46.1 µM]	?	-27%	32%	6%[46.1 µM]
CCOC(=O)c1ccc(NC(=O)c2cn(-c3ccccc3)nc2-c2ccncc2)cc1	-25%	0%	?	7%	7.1µM*
Cc1c(NC(=S)NC(=O)Cc2ccccc2)cccc1C(=O)O	14%	7%	-8%	16%	15%
SMILES	Lassa entry inh	AmpC detergent	AmpC inh no detg	AMA1 RON2 block	MARV entry inh
c1ccc(C(NCc2cccnc2)(c2ccccc2)c2ccccc2)cc1	8.2µM*	.	.	.	0%
CC(C)Oc1ccc(CNC(=O)c2ccc(CS(=O)c3cccc(Cl)c3)o2)cc1 (configuration not stated)	-28%[46.1 µM]	-5%	.	.	.
C=CC[n+]1c(-c2ccc(C)cc2)csc1Nc1ccc(NC(C)=O)cc1	2.3µM*	6%	2%	-17%	6.5µM*
Cc1ccc(-n2ncc(C(=O)Nc3ccc4c(c3)OCCO4)c2C2CCN(C(=O)OC(C)(C)C)CC2)cc1C	?	22%	.	.	.
O=C(c1ccc(F)cc1)c1ccc(N2CCCCC2)cc1	.	-2%	-29%	37%	.
CN1CCC2(CC1)[C@H]1CN(C)CC=C1C(C#N)=C(N)C2(C#N)C#N	.	.	.	.	-9%
Cc1nnc(NC(=O)c2cccc(F)c2)s1	2%	-1%	1%	-1%	?
O=C(CC1N=C2c3ccccc3N=C(SCc3cccc(Cl)c3)N2C1=O)NC1CCCCC1 (configuration not stated)	-9%[46.1 µM]	10%	.	.	.
CCOC(=O)C1=C(CNCc2ccc(C)cc2)NC(=O)NC1c1ccc(OC)cc1 (configuration not stated)	?	?	1%	-2%	5µM*
CC(=NNC(=S)N1CCN(C2CCCCCC2)CC1)c1ccccn1	0.28µM*	.	.	14µM*	?
O=C(Nc1cccc(S(=O)(=O)C(F)F)c1)c1ccc(S(=O)(=O)N2CCOCC2)cc1	-10%	?	5%	-16%	?
COC(=O)c1ccc(Nc2nc(N3CCOCC3)nc(N3CCOCC3)n2)cc1	?	-5%	-3%	-2%	2µM*
CCCN(CCC)C(=O)Cn1ccc(=N)c2c1CCCC2	.	.	.	.	-3%
CCN(CC)c1ccc(/C=C/c2nc3ccccc3s2)cc1	.	1%	-9%	.	-5%
COc1ccc(/C=N/NC(=O)CN(CCc2ccccc2)S(=O)(=O)c2ccc(NC(C)=O)cc2)cc1OC	?	-2%	20%	22%	?
N#Cc1ccc(/C=N/NC(=S)Nc2ccc(S(=O)(=O)N3CCOCC3)cc2)cc1	-26%	-11%	-27%	109%	30%[46.1 µM]
CCCC(=O)N1CC(=O)Nc2ccc(C)cc2C1c1ccc(F)cc1 (configuration not stated)	.	-17%	-12%	4%	.
Cc1ccc(CNC(=O)Cn2c3ncccc3c(=O)n2-c2ccc(C)cc2)cc1	20%[46.1 µM]	-2%	.	.	.
CN1CCC(=C2c3ccccc3C=Cc3ccccc32)CC1	8.2µM*	-5%	15%	-9%	7.1µM*
CN(c1cccc(Cl)c1)S(=O)(=O)c1cccc(C(=O)Nc2nc3ccccc3[nH]2)c1	?	-9%	-42%	38%	22µM*
COc1ccc(C(=O)NCc2nc(-c3cccc(C)c3)no2)cc1OC	10%[46.1 µM]	5%	.	.	?
CCCCc1nc2c(c3c1C[C@H](C)OC3)CN(C(=O)NCc1ccco1)CC2	11%[14.3 µM]	.	.	.	?
Cc1cc(C)nc(Nc2ccccc2Br)n1	13%	-11%	-2%	10%	23%
Nc1ccc2c(c1)OC1(CCCC1)O2	16µM*	4%	-29%	-10%	?
Cc1ccc(C(=O)c2cn(Cc3cc(C)ccc3C)c3nc(C)ccc3c2=O)cc1	?	14%	.	.	7.1µM*
CCc1nc2ccccc2nc1N1CCN(S(=O)(=O)c2ccc(Cl)cc2)CC1	?	-18%	-5%	-15%	11µM*
